# Measured values from article PMC4336329 (PLoS ONE, 2015).
# The campaign covered roughly 310,000 compounds. About 14,000 (4.5%) showed an effect of 50% or more. The effect is printed as a negative number. This excerpt belongs to a sample that is enriched for strong results.
# Target: human ether-à-go-go-related gene (hERG) potassium channel (human, UniProt Q12809)
# Experiment: primary screen, population patch clamp on CHO cells stably expressing hERG; higher = less effect of the substance
# 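Further: peak tail current of the secondary pulse compared with the same well before compound.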
# human ether-à-go-go-related gene (hERG) potassium channel, sequence (Q12809 whole entry, looked up): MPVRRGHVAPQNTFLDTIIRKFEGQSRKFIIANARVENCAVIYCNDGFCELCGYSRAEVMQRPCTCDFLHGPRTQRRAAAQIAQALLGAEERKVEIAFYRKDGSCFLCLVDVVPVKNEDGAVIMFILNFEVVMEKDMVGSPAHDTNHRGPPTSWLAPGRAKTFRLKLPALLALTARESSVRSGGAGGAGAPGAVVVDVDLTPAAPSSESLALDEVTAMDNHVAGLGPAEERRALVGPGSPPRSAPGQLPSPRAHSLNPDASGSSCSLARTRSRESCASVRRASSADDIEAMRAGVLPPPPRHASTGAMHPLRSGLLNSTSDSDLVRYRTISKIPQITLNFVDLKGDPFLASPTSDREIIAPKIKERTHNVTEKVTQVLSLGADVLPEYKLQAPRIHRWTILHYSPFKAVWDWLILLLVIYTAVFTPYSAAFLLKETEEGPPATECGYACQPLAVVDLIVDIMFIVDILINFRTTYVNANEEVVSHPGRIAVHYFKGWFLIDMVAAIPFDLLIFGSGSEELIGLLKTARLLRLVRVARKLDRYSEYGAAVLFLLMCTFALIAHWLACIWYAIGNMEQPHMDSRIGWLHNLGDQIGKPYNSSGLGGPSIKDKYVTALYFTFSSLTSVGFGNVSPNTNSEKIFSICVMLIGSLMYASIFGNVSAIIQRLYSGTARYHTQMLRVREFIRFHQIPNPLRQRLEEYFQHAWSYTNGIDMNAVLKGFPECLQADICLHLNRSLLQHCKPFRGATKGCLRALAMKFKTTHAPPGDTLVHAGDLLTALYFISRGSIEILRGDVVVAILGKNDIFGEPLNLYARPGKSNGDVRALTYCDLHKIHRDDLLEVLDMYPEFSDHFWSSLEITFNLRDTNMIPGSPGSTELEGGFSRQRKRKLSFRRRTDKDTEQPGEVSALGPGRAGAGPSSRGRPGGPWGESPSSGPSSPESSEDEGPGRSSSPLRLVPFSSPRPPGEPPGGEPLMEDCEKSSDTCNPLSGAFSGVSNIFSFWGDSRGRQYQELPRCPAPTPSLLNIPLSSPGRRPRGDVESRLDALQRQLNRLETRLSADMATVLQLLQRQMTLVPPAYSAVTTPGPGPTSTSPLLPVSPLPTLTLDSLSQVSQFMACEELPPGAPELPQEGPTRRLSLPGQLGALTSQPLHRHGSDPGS
row,Structure (SMILES),"hERG current change (%, negative = inhibition) at 10uM"
1,COc1cccc(CC(=O)Nc2nc3ccccc3[nH]2)c1,10.7%
2,Cc1ccc(C)c2[nH]c(=O)c(CN(Cc3ccco3)S(=O)(=O)c3ccc4c(c3)OCCO4)cc12,9.44%
3,O=C(CCCOc1ccc(Cl)cc1)Nc1cccc(C(=O)O)c1,13%
4,COc1ccc(N2CCN(C(=O)C3CCCN(S(=O)(=O)c4c(C)noc4C)C3)CC2)cc1 (stereo not shown),-59.9%
5,CC1(C)Cc2c(cnn2-c2ccccc2)C(NC(=O)CCCn2cncn2)C1 (stereo not shown),-1.88%
6,O=C(C1CCN(Cc2cccs2)CC1)N1CCN(Cc2ccc3c(c2)OCO3)CC1.O=C(O)C(=O)O,-14.5%
7,O=C(CN1C2CCCC1CC(NC(=O)c1ccccc1)C2)Nc1ccccc1C(F)(F)F (stereo not shown),6.14%
8,CCOc1ccc(C(=O)NCC(=O)N2CCc3ccccc3C2)cc1OCC,4.5%
9,COc1ccc(CN(CCO)CCO)cc1[N+](=O)[O-].Cl,3.54%
10,COC(=O)C1=C(C)N(Cc2ccccc2)C(=O)N[C@H]1c1ccccc1,-13.5%
11,O=c1c2ccccc2nc(SCc2ccncc2)n1CC1CCCO1 (stereo not shown),-54%
12,CN(C)S(=O)(=O)c1cccc(NC(=O)c2sccc2-c2ccccc2)c1,-26.1%
13,CCCC(=O)c1ccc(N2CCCCC2)c(F)c1,10.5%
14,COc1ccc([C@H]2CC(=O)C=C(c3cccc(Cl)c3)C2)cc1,-11.8%
15,Cl.c1ccc(CN(CC2=NCCN2)c2ccccc2)cc1,-29.7%
16,Cc1ccc(/C=N/Nc2ccc(Cl)c(C(=O)O)c2)s1,10%
17,Cc1ccc2[nH]c3c(N4CCOCC4)ncnc3c2c1,-0.757%
18,COc1ccc(CN2CCC(Cc3ccccc3)CC2)cc1OC.O=C(O)C(=O)O,-70.3%
19,CCCOC(=O)c1[nH]c2c(c1C)C(=O)CC(c1ccc(OC)c(OC)c1)C2 (stereo not shown),-4.07%
20,COc1cc(CCC(=O)N2CCN(c3ccccc3)CC2)cc(OC)c1OC,-58.5%
21,CCn1c(SCC(=O)Nc2ccccc2F)nnc1-c1cnccn1,-34.9%
22,COc1ccc(/C(O)=C2/C(=O)C(=O)N(CC3CCCO3)C2c2ccc(OC)c(OC)c2)cc1 (stereo not shown),1.45%

row,Structure (SMILES),"hERG current change (%, negative = inhibition) at 10uM"
1,COc1ccccc1C1(CCNS(=O)(=O)c2ccc(C)cc2)CCOC(C(C)C)C1 (stereo not shown),4.49%
2,Cc1c(Cl)cccc1NC(=O)CCN1CCCCCC1,-3.92%
3,c1ccc(CN2CCN(Cc3ccc4c(c3)OCCO4)CC2)cc1,-10.6%
4,Cc1cccc2sc(NC(=O)CN(C)S(=O)(=O)c3ccc(Br)s3)nc12,-2.49%
5,Cc1cc(C)c2c(=O)[nH]n(C3CC(C)N(C)CC3C)c2n1 (stereo not shown),4.5%
6,COC(=O)c1ccc(C(=O)OC)c(NC(=O)CN(C)Cc2ccc(Cl)c(Cl)c2)c1,5.46%
7,C=CCN1C(=O)NC(c2ccccc2)(C(F)(F)F)S/C1=C(\C#N)c1nnc(N2CCOCC2)n1-c1ccccc1 (stereo not shown),-19.4%
8,N#Cc1c(SCC(=O)Nc2nc3ccc(Br)cc3s2)sc2c(O)cc(=O)[nH]c12,9.27%
9,Cc1cccc(NC(=O)c2ccco2)c1C,22.4%
10,O=C(NCCc1ccc(Cl)cc1)c1ccc(CS(=O)Cc2ccccc2Cl)o1 (stereo not shown),-30%
11,CC(C)Cn1c(N)c(C(=O)CSc2nc3ncc(Cl)cc3[nH]2)c(=O)n(C)c1=O,-0.019%
12,O=C(O)c1ccc(Nc2nc(-c3cccnc3)cs2)cc1O,9.69%
13,O=S(=O)(/C=C/c1ccccc1)N1CCN(c2nc(-c3cccnc3)nc3ccccc23)CC1,-23.6%
14,Cc1ccc2c(c1)C1CN(C)CCC1N2C(=O)Cn1nnc(-c2ccccc2F)n1 (stereo not shown),-60.1%
15,O=C(CCNC(=O)c1ccc([N+](=O)[O-])cc1)NCCc1ccccc1,-27.8%
16,COc1ccc(OC)c2sc(NC(=O)c3ccc(S(=O)(=O)N4CCOCC4)cc3)nc12,-2.05%
17,Cc1cc(C)nc(N(C#N)Cc2cccc3ccccc23)n1,3.61%
18,c1ccc2c(c1)NC(c1ccncc1)n1c-2nc2ccccc21 (stereo not shown),-66.2%
19,CCCN(C(=O)c1c(-c2ccccc2)noc1C)c1c(N)n(Cc2ccccc2)c(=O)[nH]c1=O,1.43%
20,FC(F)(F)C1CCCN(c2nsc3ccccc23)C1 (stereo not shown),19.1%
21,Cc1nc2ccccc2c(=O)n1/N=C/c1ccccn1,-3.77%
22,COc1cc2cc(CN(CCN3CCCC3)C(=O)Nc3ccc(F)cc3)c(=O)[nH]c2cc1OC,-7.92%

row,Structure (SMILES),"hERG current change (%, negative = inhibition) at 10uM"
1,Cc1ccc(CN(C)C(=O)c2ccccc2Sc2ccccc2C#N)cc1,23.4%
2,CCN(CC(=O)NCCc1ccc(F)cc1)Cc1nc2ccccc2c(=O)[nH]1,-50.7%
3,Cc1ccccc1CC1(CO)CCCN(C(=O)c2cc(-c3ccccc3)no2)C1 (stereo not shown),2.91%
4,C/C(=C\C(=O)OCC(=O)NCc1ccccc1)C(=O)OCC(=O)NCc1ccccc1,18.8%
5,COc1ccc(S(=O)(=O)Nc2nc3c(s2)C(=O)CC(C)(C)C3)cc1,-10.3%
6,Br.COc1cc2c(cc1OC)-c1c(OC)c(OC)cc3c1[C@H](C2)[NH+](C)CC3,-16.7%
7,CCCCn1c(SCC(=O)NC2CCS(=O)(=O)C2)nnc1-c1ccc(OC)cc1 (stereo not shown),-4.68%
8,CC(=O)Nc1ccc(S(=O)(=O)N(C)CC(=O)Nc2cccc(S(=O)(=O)N3CCCC3)c2)cc1,-8.1%
9,CC1CCCC/C1=N\NC(=S)Nc1cccnc1 (stereo not shown),15.8%
10,O=C(O)c1cc(-c2ccc(Cl)cc2)n(-c2ccccc2)n1,30.3%
11,COc1ccc(-c2noc(CCC(=O)NCCCN3CCN(c4ccccc4F)CC3)n2)cc1,-61%
12,COc1ccnc(Oc2ccc(F)cc2)c1C(=O)N/C=N/OCc1c(Cl)cccc1Cl,-5.9%
13,CC(Oc1ccccc1)C(=O)NNS(=O)(=O)c1ccc([N+](=O)[O-])cc1 (stereo not shown),13.4%
14,COc1ccc(CN2CCCC(CNC(=O)c3ccc(F)cc3)C2)c(C)c1C (stereo not shown),-75.5%
15,COc1ccc(NC(=O)NCCCN2CCc3ccccc3C2)cc1,-69.2%
16,O=S(=O)(Nc1cccc2cn[nH]c12)c1ccc(F)cc1,-5.83%
17,COc1cc(CN2CCN(Cc3ccc(C)cc3)C(CCO)C2)cc(OC)c1O (stereo not shown),-51.6%
18,COc1ccccc1N1CCN(C2CCCN(Cc3ccccc3OCCO)C2)CC1 (stereo not shown),-25.5%
19,O=[N+]([O-])c1ccc(C2(O)CN(c3ccccc3)C3=[N+]2CCS3)cc1.[Br-] (stereo not shown),-60.8%
20,Cc1ncc(CN2CCCC(CCC(=O)NCc3ccccc3F)C2)s1 (stereo not shown),17.8%
21,CCOC(=O)C1(CCCc2ccccc2)CCN(C(=O)C(C)n2cncn2)CC1 (stereo not shown),-29%
22,Cc1ccsc1-c1nc(C(N)=O)c2[nH]c(=O)n(-c3ccc(Cl)cc3)c2n1,1.51%

row,Structure (SMILES),"hERG current change (%, negative = inhibition) at 10uM"
1,COc1ccc(OCC(=O)N/N=C/c2ccncc2)cc1,17.9%
2,C=CCn1c(SCC(=O)Nc2c(C)n(C)n(-c3ccccc3)c2=O)nc2sc(C)c(C)c2c1=O,-31.4%
3,O=C(NCC1CCCO1)C(c1ccc(F)cc1)N(Cc1ccc(F)cc1)C(=O)Cn1nnc(-c2cccs2)n1 (stereo not shown),-10.9%
4,COc1ccc(-n2c(-c3ccc(Cl)cc3)c[n+]3c2CCc2ccccc2-3)cc1.[Br-],-78.4%
5,CNC(=O)NC(=O)COC(=O)c1ccc(-n2c(C)ccc2C)cc1,-7.41%
6,O=C(C1CC(=O)N(c2ccc(Cl)cc2)C1)N1CCN(Cc2ccc3c(c2)OCO3)CC1 (stereo not shown),-67.7%
7,COc1cc2c3cc1Oc1cc(ccc1O)C[C@@H]1c4c(cc(OC)c(O)c4Oc4ccc(cc4)C[C@H]3N(C)CC2)CCN1C,-37%
8,CCCN(CCC)C(=O)/C=C/c1cccc([N+](=O)[O-])c1,-34.5%
9,O=C1N(c2ccccc2)C[C@@H]2C[C@@H](c3cccs3)N3CCC[C@@]123,-11.5%
10,CS(=O)(=O)Nc1cccc(-c2cnc3ccccc3n2)c1,-70.4%
11,CCN(C1CCS(=O)(=O)C1)S(=O)(=O)c1cccs1 (stereo not shown),14.8%
12,CCCCN1CCN=C1Nc1ccccc1,15.2%
13,CCOc1ccccc1-c1nnc(SCC(=O)NC2CC3CCC2C3)n1CC (stereo not shown),-3.89%
14,CCOC(=O)C1=C(COC(=O)COc2ccc(Br)cc2)NC(=O)NC1C (stereo not shown),2.16%
15,O=C(NCc1ccccc1F)C(=O)NCC1OCCCN1S(=O)(=O)c1cccs1 (stereo not shown),9.19%
16,Cl.Clc1ccc(OCCCN2CCc3ccccc3C2)c(Br)c1,-34.8%
17,CCOc1ccc(CCNC(=O)c2ccc(CS(=O)Cc3ccc(Cl)cc3)o2)cc1 (stereo not shown),-14.1%
18,O=C(Nc1ccncc1)c1cccc(S(=O)(=O)N2CCCC2)c1,-60.7%
19,CCN(c1ccccc1)S(=O)(=O)c1ccc(C(=O)NCC2(N(C)C)CCCCC2)cc1,-57.8%
20,CCC(=O)NC(NC(=S)Nc1ccc(S(N)(=O)=O)cc1)C(Cl)(Cl)Cl (stereo not shown),-1.3%
21,O=C(NC1CCCC1)C(NS(=O)(=O)c1cccc2nsnc12)c1ccccc1 (stereo not shown),-10.5%
22,Fc1cccc(NCCc2c[nH]c3ccccc23)n1,11.3%
